# TDP1 cell noCPT = qHTS for Inhibitors of human tyrosyl-DNA phosphodiesterase 1 (TDP1): qHTS in cells in absence of CPT | DT40 Tdp1-/- hTDP1 cells, no CPT, ATP luminescence, 48 h | Potency, µM (top dose mostly 46.2 µM), for the others: at the top dose activity change, negative = growth inhibition, hits mostly inhibitors | 420,000 tested, 15% active; note: potency is the fitted concentration of half-maximal effect; % is set by controls: 0 for no effect and ±100 for the full control effect; nearly all actives have a fitted effect of over 55% in size
#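 Chicken DT40 Tdp1-/- cells complemented with human TDP1, screened without camptothecin (DMSO vehicle only), 400 cells/well. Compounds pin-transferred, cells incubated at 37 °C for at least 48 hr. Growth read as ATP-dependent luminescence (CellTiter-Glo, 30 min at RT).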
# ClpP mod = qHTS Assay for Activators of ClpP. 340,000 tested, 1.9% active. Potency, µM (titrated, usually from 57.5 µM), for inactives: at the top dose activity change, negative = active. purified B. subtilis ClpP, FRET peptide cleavage, 20 min. ATP-dependent Clp protease proteolytic subunit (Bacillus subtilis (strain 168)), P80244; active = well fitted falling curve with a large enough effect; inconclusive = small, poorly fitted or top-dose-only effect; inactive = no such curve, though single readings can be large or run the other way; note: potency is the fitted concentration of half-maximal effect; the source files actives as falling curves though it sought activators and does not explain the sign; nearly all actives have a fitted effect of over 65% in size
# Target sequence (P80244 whole entry, looked up): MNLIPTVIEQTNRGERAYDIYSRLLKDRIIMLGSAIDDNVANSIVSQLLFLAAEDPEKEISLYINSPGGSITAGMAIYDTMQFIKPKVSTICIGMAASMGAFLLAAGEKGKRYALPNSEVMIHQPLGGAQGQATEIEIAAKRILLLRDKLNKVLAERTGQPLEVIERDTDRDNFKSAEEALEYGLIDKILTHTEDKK
#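 FRET quenching reversal measured ClpP activation: 10 microg/mL B. subtilis ClpP at pH 8 with the FRET-FV decapeptide, read at 430 nm after 320 nm excitation. The 20-min minus 0-min signal was scaled between DMSO/no-enzyme wells and ADEP (5.8 microM final).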
# DT40 TDP1 CPT = growth inhibition of DT40 Tdp1-/-;hTDP1 cells with camptothecin (screen for TDP1 inhibitors). chicken DT40 Tdp1-/-;hTDP1 cells + 20 nM CPT, ATP luminescence, 48 h. Potency, µM (doses to about 46.2 µM), for the others: top-dose activity change, negative = growth inhibition, most hits filed as inhibitors. 420,000 tested, 12% active. AID 686979; note: potency is the fitted concentration of half-maximal effect; % is set by controls: 0 for no effect and ±100 for the full control effect; nearly all actives have a fitted effect of over 55% in size
#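 Cell growth measured by CellTiter-Glo luminescence after a minimum 48 h, 37 C compound exposure with 20 nM CPT in Tdp1-knockout DT40 cells stably expressing hTDP1, seeded 400/well; qHTS titration format.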
# D3 antag = D3 dopamine receptor (human) antagonism; max response, negative = inhibition, %; 360,000 tested, 2.5% active; D3R cells, DiscoveRx beta-arrestin luminescence, antagonist mode; hits give low values; in the data active = max response below about -50%; inconclusive = no clear call, values can overlap the other calls; note: % is set by controls: 0 for no effect and ±100 for the full control effect
# Target sequence (P35462 whole entry, looked up): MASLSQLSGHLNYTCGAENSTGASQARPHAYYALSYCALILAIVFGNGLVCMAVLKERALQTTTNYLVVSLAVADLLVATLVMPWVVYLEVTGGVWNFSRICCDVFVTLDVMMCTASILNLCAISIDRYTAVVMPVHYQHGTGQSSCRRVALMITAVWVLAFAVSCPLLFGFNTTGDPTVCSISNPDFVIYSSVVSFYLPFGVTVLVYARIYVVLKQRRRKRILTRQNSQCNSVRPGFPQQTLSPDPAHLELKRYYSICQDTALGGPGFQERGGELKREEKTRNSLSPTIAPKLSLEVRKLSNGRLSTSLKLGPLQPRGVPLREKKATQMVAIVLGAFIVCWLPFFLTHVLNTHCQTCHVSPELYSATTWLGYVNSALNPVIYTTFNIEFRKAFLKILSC
#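 Cells plated overnight at 1500 cells/well, then exposed to library compounds with dopamine controls for 90 minutes at 37 degrees C. DiscoveRx reagent added for 30–60 minutes at room temperature; luminescence read, quantitative HTS format.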
# IL1B secr inh = inflammasome signaling inhibition, IL-1 beta readout; 360,000 tested, 4.7% active; THP-1 LPS/ATP IL-1B secretion, AlphaLISA, 16 h; hits give low values; activity change, % at 57.5 µM; AID 743279; in the data active = activity change below about -50%; inconclusive = mostly about -30% to -49%; note: % is set by controls: 0 for no effect and ±100 for the full control effect
#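 THP-1 cells pretreated 1 hr with compounds (up to 57.5 uM final), then stimulated with LPS (250 ng/mL final) plus ATP (1.25 mM final); secreted IL-1B measured by AlphaLISA after 16 hr, decreased signal indicating inhibition.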
# D3 ag = activates the human D3 dopamine receptor; P35462; AID 652048; max activation, %; 410,000 tested, 0.58% active; D3R DiscoveRx beta-arrestin cells, luminescence, 90 min; in the data active = max activation above about 30%; note: 0% is about no effect
#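 Cells at 1500/well, incubated overnight, then treated with pinned compounds (dopamine as control) for 90 min at 37 degrees C. DiscoveRx reagent added for 30 - 60 minutes at room temperature; luminescence read.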
# * = called active by the depositor; u = inconclusive; x = not tested or not shown. Compounds with a hit are over-represented: about 21% of the library has one in this group of screens. Unless noted, calls come from the whole dose curve; as a rule, active = well fitted inhibition curve with a large enough effect; inconclusive = small, poorly fitted or top-dose-only effect; inactive = flat fitted curve, though single readings scatter.
SMILES,TDP1 cell noCPT,ClpP mod,DT40 TDP1 CPT,D3 antag,IL1B secr inh,D3 ag
CC1CN(S(=O)(=O)c2cccc(C(=O)NCc3ccccn3)c2)CC(C)O1 (configuration not stated),20%,0%,-6%,18,3,3
Nc1nnc(SCC(=O)OCC(=O)Nc2ccccc2)s1,-2%,0%,0%,2,10,4
NS(=O)(=O)c1ccc(CNC(=O)c2cc(-c3ccccc3)nc3ccccc23)cc1,-18%,x,-5%,12,5,-5
NC[C@@H]1O[C@H](C23CC4CC(CC(C4)C2)C3)Cc2c1ccc(O)c2O,23µM*,-2%,23µM*,31,-25,88*
O=C(c1ccc(Cl)cc1Cl)N1CCOCC1,-11%,x,23%,1,0,15
CCOC(=O)C1=C(C)OC(N)=C(C#N)C1c1cc2ccccc2nc1N1CCCCC1 (configuration not stated),u,-15%,-23%,0,17,0
Clc1cccc(OCCN2CCN(CCOc3cccc(Cl)c3)CC2)c1,2.3µM*,x,2.9µM*,-21,-85*,58*
O=c1cc(O)c2sc(Nc3cccc(C(F)(F)F)c3)nc2[nH]1,7.3µM*,-3%,12µM*,-15,-26,-4
Fc1ccc(-c2cc(-c3ccc(F)cc3)c3c(n2)-c2cc(F)ccc2OC3)cc1,-21%,u,u,x,x,-4
COc1ccccc1CN(C)CC(=O)c1c(C)[nH]c2ccccc12,18µM*,-18%,18µM*,x,x,x
CC(/C=C1\SC(=S)N(CC(=O)N2CCN(c3ccccc3)CC2)C1=O)=C\c1ccccc1,21µM*,-3%,21µM*,1,-5,-13
CC(NC(=O)Cc1ccc(-c2ccccc2)cc1)c1ccccc1 (configuration not stated),u,1%,26µM*,-2,-22,0
CCN1CCN(c2cc(C(C)(C)C)nc3c(-c4ccccc4)c(C)nn23)CC1,18µM*,u,u,-17,u,-5
CC1CC1c1ccc(/C=C(\C#N)C(=O)Nc2ccc(Cl)cc2)o1 (configuration not stated),16µM*,6%,u,u,-14,-26
CCN(CC)S(=O)(=O)c1ccc2c(c1)c(=O)c(C(=O)N1CCN(c3ccccn3)CC1)cn2C,1%,-1%,-18%,-19,11,10
CC(NC(=O)CSC1=NCCS1)c1ccccc1 (configuration not stated),-3%,-2%,8%,-13,-55*,2
CCc1cccc(CC)c1NC(=O)CN1CCN(S(=O)(=O)c2ccccc2)CC1,-16%,-1%,-14%,-12,-3,9
Cc1c(Cl)cccc1NC(=O)c1ccc2snnc2c1,-28%,-1%,-1%,x,x,0
COCc1cc(C)nc(OC)c1C(N)=O,-6%,x,24%,0,-17,-11
CCCCC(=O)N1CCN(c2nc3c(C)c(C)ccc3s2)CC1,18µM*,0%,u,x,x,1
CC(=O)c1cccc(NC(=O)c2ccc(CN3CCc4ccccc4C3)cc2)c1,-20%,-5%,-27%,-89*,-14,-30
O=C(OCCN1CCCCC1)c1ccccc1Cl,5%,-2%,-20%,-68*,26,1
CSc1ccc(OC2(C)CCN(Cc3ccccc3)C2)cc1 (configuration not stated),u,0%,u,-73*,-21,-10
CCOc1cc(CNn2cnnc2SCC(=O)NC(C)(C)C)ccc1OCC(=O)NC(C)(C)C,18µM*,x,-6%,10,20,9
COc1ccc(NC(=O)CSC2CCCCC2)cc1,-20%,1%,-20%,-17,1,2
SMILES,TDP1 cell noCPT,ClpP mod,DT40 TDP1 CPT,D3 antag,IL1B secr inh,D3 ag
COC(=O)Nc1ccc2c(c1)N(C(=O)CCN1CCN3CCCC3C1)c1ccccc1S2 (configuration not stated),u,1%,13µM*,u,-25,-3
N#C/C(=C\c1ccccc1[N+](=O)[O-])C(=O)NCc1ccccc1,21µM*,x,-21%,-10,-29,-2
C[C@@]12C(=O)N(c3ccc(Br)cc3)C(=O)N1[C@@H]1c3ccccc3OC[C@@H]1[C@H]2c1ccccc1,18µM*,1%,u,4,-2,-7
CC1CN(c2ncnc3c2c(-c2ccccc2)cn3-c2ccc(F)cc2)CC(C)O1 (configuration not stated),9.2µM*,x,16µM*,-92*,u,-35
CCSc1nc(N)c(C#N)c(-c2ccco2)c1C#N,u,u,u,0,u,-7
O=C(Nc1ncc(Cc2ccccc2Cl)s1)c1ccc2c(c1)CC(c1ccccc1)OC2=O (configuration not stated),-28%,-11%,-22%,x,x,8
Cn1c(=O)c(CCc2ccccc2)nc2cnc(N3CCOCC3)nc21,9%,x,-8%,x,x,x
CCOc1ccc(NC(=O)c2ccc(CN3CCc4ccccc4C3)cc2)cc1,-24%,x,u,u,-3,-22
OCC1OC(c2ccc(OCc3ccccc3)cc2OCc2ccccc2)C(O)C1O (configuration not stated),9.2µM*,2%,10µM*,-6,u,-3
C/C(=N\OCc1nc2ccccc2c(=O)n1/N=C/c1cc(C)cc([N+](=O)[O-])c1O)c1ccccc1,-7%,-2%,-3%,-6,-10,2
COc1ccc(C(CNC(=O)c2cc(S(=O)(=O)Nc3cccc(C)c3)ccc2C)N2CCOCC2)cc1 (configuration not stated),u,-1%,u,17,u,0
O=C(NC1CCCCC1)C(c1ccc(F)cc1)N(Cc1ccco1)C(=O)c1ccccn1 (configuration not stated),-25%,x,0.82µM*,-2,-8,5
COc1ccc(C(CNC(=O)c2ccc(OCc3c(C)noc3C)cc2)N2CCCC2)cc1 (configuration not stated),17%,-1%,8%,-1,-23,-16
CCN(CC)S(=O)(=O)c1ccc(Cl)c(C(=O)NNC(=O)c2csc(N3CCOCC3)n2)c1,0%,-2%,-21%,6,-16,-3
Cc1c(-c2ccccc2)c(P(=O)(N2CCOCC2)N2CCOCC2)c2ccccn12,u,65%,26µM*,-25,3,-13
CCCN(CCC)CCCNC(=O)c1cc2c(=O)n(C)c3ccccc3c2n1C,26µM*,4%,u,-11,-65*,-8
CSc1nnc(C)c(=O)n1COC(=O)COc1ccc(Cl)cc1,-14%,x,u,1,0,14

# High-throughput results from PubChem.
